# Where “and” joins values, the source holds several entries; their conditions need not be identical. Equal entries are not always repeated. Records with an inconclusive call do not appear. Where a call stands in place of a potency, no number is given. Where a structure was tested more than once in an assay, its records may differ in their call. Calls of active or inactive are those of the source. Calls follow the shape of the dose curve; as a rule, active = well fitted curve in the direction sought with a large enough effect in the repeat runs; inconclusive = weak or mixed curves; inactive = no such curve, though single readings can be large; an effect the other way counts as inactive or inconclusive.
# Assays:
# [1] = qHTS RealTime-Glo MT Cell Viability Assay in HEK293 cells - 16 hour (AID 1224872); also: nearly all actives have a fitted effect of over 50% in size; also: potency is read from the fitted curve at half-maximal effect
# Outline: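 Viability tracked continuously by luminescence as live cells reduce a prosubstrate for NanoLuc; HEK293 cells preincubated 5 h, compound-treated at 37 C, and read at 0, 8, 16, 24, 32 and 40 h.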
# [2] = qHTS RealTime-Glo MT Cell Viability Assay in HepG2 cells - 8 hour (AID 1224873); also: nearly all actives have a fitted effect of over 55% in size; also: potency is read from the fitted curve at half-maximal effect
# Outline: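 Real-time viability: cells seeded at 600 per well together with NanoLuc and cell-permeant prosubstrate, compounds added after 5 h incubation. Luminescence tracked at 0, 8, 16, 24, 32 and 40 h of exposure.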
# [3] = qHTS RealTime-Glo MT Cell Viability Assay in HEK293 cells - 40 hour (AID 1224874); conditions: RealTime-Glo luminescence; max response: stronger effect = lower value; also: nearly all actives have a fitted effect of over 50% in size; also: potency is read from the fitted curve at half-maximal effect
# Outline: (§1)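 Measured as luminescence from the same continuously cultured HEK293 wells at successive time points (0, 8, 16, 24, 32, 40 h) after compound addition. Reagent present from seeding; dosing at 5 h; incubation 37 C.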
# [4] = A CellTox Green Cytotoxicity Assay to monitor cytotoxicity in HEK293 cells - 24 hour (AID 1224875); also: nearly all actives have a fitted effect of over 45% in size; also: potency is read from the fitted curve at half-maximal effect
# Outline: (§2)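 Homogeneous no-lysis format: HEK293 cell suspension mixed with CellTox Green reagent, seeded, incubated 5 h at 37 C/5% CO2, then dosed by pintool with compound in DMSO.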
# [5] = A CellTox Green Cytotoxicity Assay to monitor cytotoxicity in HepG2 cells - 16 hour (AID 1224876); also: nearly all actives have a fitted effect of over 45% in size; also: potency is read from the fitted curve at half-maximal effect
# Outline: (§3)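 Fluorescent DNA-binding dye, 600 HepG2 cells/well, 5 h preincubation then compound in DMSO; same plates read at 0–40 h, 37 C.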
# [6] = qHTS RealTime-Glo MT Cell Viability Assay in HepG2 cells - 32 hour (AID 1224877); also: nearly all actives have a fitted effect of over 55% in size; also: potency is read from the fitted curve at half-maximal effect
# Outline: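 Viability was tracked continuously by NanoLuc luminescence from prosubstrate reduced by living HepG2 cells, at successive time points over 40 h of compound exposure. Cells with reagent were preincubated 5 h at 37 °C before compound addition.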
# [7] = A CellTox Green Cytotoxicity Assay to monitor cytotoxicity in HepG2 cells - 40 hour (AID 1224879); also: nearly all actives have a fitted effect of over 40% in size; also: potency is read from the fitted curve at half-maximal effect
# Outline: as §3
# [8] = qHTS RealTime-Glo MT Cell Viability Assay in HEK293 cells - 0 hour (AID 1224880); also: top concentration of the series differs between compounds; nearly all actives have a fitted effect of over 45% in size
# Outline: as §1
# [9] = A CellTox Green Cytotoxicity Assay to monitor cytotoxicity in HEK293 cells - 32 hour (AID 1224881); also: nearly all actives have a fitted effect of over 40% in size; also: potency is read from the fitted curve at half-maximal effect
# Outline: as §2
# [10] = A CellTox Green Cytotoxicity Assay to monitor cytotoxicity in HepG2 cells - 24 hour (AID 1224878); also: nearly all actives have a fitted effect of over 45% in size; also: potency is read from the fitted curve at half-maximal effect
# Outline: as §3
SMILES,Potency [1],Potency [2],max response [3],Potency [4],Potency [5],Potency [6],Potency [7],Potency [8],Potency [9],Potency [10],Potency [3]
COc1cc(N)c(Cl)cc1C(=O)NC1CN2CCC1CC2 (stereo not given),inactive,inactive,-15.3% (inactive),inactive,inactive,inactive,inactive,inactive,inactive,,
ClC1=C(Cl)[C@]2(Cl)[C@@H]3[C@@H](Cl)[C@H](Cl)C[C@@H]3[C@@]1(Cl)C2(Cl)Cl,inactive,inactive,7.93% (inactive),,inactive,inactive,inactive,,,,
Nc1ccc([N+](=O)[O-])cc1Cl,inactive,inactive,-7.63% (inactive),inactive,,inactive,inactive,inactive,inactive,inactive,
N#Cc1ccc(O)cc1,inactive,inactive,-7.33% (inactive),inactive,inactive,inactive,inactive,inactive,inactive,,
CC(C)CC(C)Nc1ccc(Nc2ccccc2)cc1 (stereo not given),19.2 µM (active),42.9 µM (active),,,inactive,,,,48.2 µM (active),inactive,21.5 µM (active)
Clc1ccc(C(c2ccc(Cl)cc2)C(Cl)(Cl)Cl)cc1,39.2 µM (active),inactive,,,inactive,inactive,inactive and 54.9 µM (active),inactive,55.3 µM (active) and inactive,inactive,39.2 µM (active)
Clc1ccc(COC(Cn2ccnc2)c2ccc(Cl)cc2Cl)cc1 (stereo not given),20.4 µM (active) and 19.4 µM (active),43.5 µM (active),,,54.7 µM (active),48.8 µM (active),45.7 µM (active) and 54.7 µM (active) and 16.9 µM (active),inactive,45.7 µM (active) and 54.7 µM (active) and inactive,45.7 µM (active) and 54.7 µM (active),16.2 µM (active) and 24.4 µM (active)
CCCCCCCCCCCCBr,inactive,inactive,-12.1% (inactive),inactive,,inactive,inactive,inactive,inactive,inactive,
COc1ccc([N+](=O)[O-])cc1O,inactive,inactive,1.5% (inactive),inactive,,inactive,inactive,inactive,inactive,inactive,
COc1ccc(OC)c(CC(C)N)c1 (stereo not given),inactive,inactive,-2.46% (inactive),inactive,,inactive,inactive,inactive,inactive,inactive,
COC12CC[C@@]3(C[C@@H]1C(C)(O)C(C)(C)C)[C@H]1Cc4ccc(O)c5c4[C@@]3(CCN1CC1CC1)[C@H]2O5 (stereo not given in full),24.4 µM (active),43.4 µM (active),,38.6 µM (active),,48.6 µM (active),24.4 µM (active),,38.6 µM (active),,24.4 µM (active)
C=CC(=O)N(C)C,inactive,inactive,-0.539% (inactive),inactive,inactive,,inactive,inactive,inactive,inactive,
N#C/C=C/c1ccccc1,inactive,inactive,-0.121% (inactive),inactive,,inactive,inactive,,inactive,inactive,
C[C@@H]1O[C@@H](O[C@@H]2C=C3CC[C@@H]4[C@H](CC[C@]5(C)[C@@H](c6ccc(=O)oc6)CC[C@]45O)[C@@]3(C)CC2)[C@H](O)[C@H](O)[C@H]1O,,inactive,,inactive,inactive,inactive,inactive,inactive,inactive,inactive,0.019 µM (active)
CC(O)C#N (stereo not given),,inactive,-0.282% (inactive),inactive,inactive,inactive,inactive,inactive,inactive,,
C[C@]12Cc3nonc3C[C@@H]1CC[C@@H]1[C@@H]2CC[C@@]2(C)[C@H]1CC[C@]2(C)O,,inactive,,inactive,inactive,inactive,inactive,inactive,inactive,inactive,19 µM (active)
c1ccc(OCC2CO2)cc1 (stereo not given),,inactive,7.88% (inactive),inactive,inactive,inactive,inactive,,inactive,inactive,
CN(C)C1CSSSC1,,inactive,3.22% (inactive),inactive,inactive,inactive,inactive,,inactive,inactive,
O=C(Nc1ccc2[nH]ccc2c1)c1cc2cc(F)ccc2n1Cc1cccc(F)c1,inactive,,,inactive,inactive,,inactive,inactive,inactive,,
CCc1cc(C)cc(CC)c1-c1c(OC(=O)C(C)(C)C)n2n(c1=O)CCOCC2,,inactive,-25.1% (inactive),inactive,inactive,inactive,inactive,inactive,inactive,inactive,

# — PubChem BioAssay (Tox21)
